Results filed as inconclusive are left out. The source made the active and inactive calls. The call rests on the fitted dose curve; in most records, active means well fitted curve in the direction sought with a large enough effect; inconclusive means small, poorly fitted or top-dose-only effect, or another doubt; inactive means no such curve, though single readings can be large or run the other way.
Experiment: qHTS Assay for Inhibitors of Histone Lysine Methyltransferase G9a: Hit Confirmation in b-rIgG Counterscreen
Source text: Methylated lysines, on the N-terminal tails of histone proteins serve as epigenetic markers to recruit factors that can then modify local chromatin structure to lead to functional consequences. G9a and other members of the SUV39 family of the SET domain-containing superfamily of histone lysine methyltransferases (HMT) have been identified to specifically methylate Lys9 of histone H3 (H3K9). G9a catalyzes the mono- and di-methylation of H3K9 in mammalian euchromatic regions, where the resulting H3K9me2 is indicative of transcriptional repression. […] The inhibition of G9a will result in transcriptional activation and work synergistically with DNA methyltransferase and histone deacetylase inhibitors, to kill cancer cells. This qHTS assay for identification of G9a inhibitors is a chemiluminescence based AlphaScreen (PerkinElmer). Methylation of biotinylated-histone peptide is measured through specific antibody-based detection, in conjunction with streptavidin-coated donor and anti-IgG antibody-coated acceptor beads. The method is particularly well suited for detection of inhibitors acting by the desired histone peptide competitive mechanism and is applicable to testing other HMTs. Although AlphaScreen has significant advantages with its utility in a variety of epigenetic target assays, the primary screening data provided in this deposition should be used with caution due to the prevalence of screening artifacts. Because an AlphaScreen counterscreen is highly recommended to be run against any putative actives to eliminate non specific artifacts, this assay was used as a counterscreen. Quinn et al. A chemiluminescence-based method for identification of histone lysine methyltransferase inhibitors. Mol Biosyst 6(5): 782-8. 2010. PMID: 20567762 [2] Baell,Holloway. New substructure filters for removal of pan assay interference compounds (PAINS) from screening libraries and for their exclusion in bioassays. J Med Chem. 53(7):2719-40. 2010. PMID: 20131845 NIH Chemical Genomics Center [NCGC] NIH Molecular Libraries Probe Production Network [MLPCN] MLPCN Grant: MH084681-02 Assay Submitter (PI): Structural Genomic Consortium - Toronto, Peter Brown
Biotinylated rabbit-IgG (b-rIgG) (Santa Cruz Biotechnology, Inc., Santa Cruz, CA) was added to 1,536-well plates in a 3 uL dispense. Compounds were added in a 23 nL pin-transfer step, and plates were incubated at room temperature for 15 min. Streptavidin-coated donor and anti-rIgG acceptor AlphaScreen beads were added (1 uL) for final concentrations of 20 ug/mL each bead and 1 nM b-rIgG, and plates read on the Envision after a 15 min incubation at room temperature in the dark.

Compound	outcome
Oc1ccc2c3c1O[C@H]1[C@@H](O)CC[C@@]4(O)C(C2)N(CC2CCC2)CCC314 (some centres not stated)	inactive
CCCN(CCC)CCc1c[nH]c2ccc(C(N)=O)cc12	inactive
NCCc1c[nH]c2ccc(O)cc12	inactive
C/C(O)=C(\C#N)C(=O)Nc1cc(Br)ccc1Br	inactive
O=C1NC(=O)N(CCc2ccc(F)cc2)C(=O)/C1=C/C=C/c1ccccc1	inactive
CN1CSC(=S)N(C)C1	inactive
COc1ccc(OC)c(N2C(=O)NC(=O)/C(=C\c3ccc([N+](=O)[O-])s3)C2=O)c1	inactive

From PubChem BioAssay AID588346 (National Center for Advancing Translational Sciences (NCATS), 2011)
